Laboratory results reported in PMC4081100, “A DNA-binding-site landscape and regulatory network analysis for NAC transcription factors in Arabidopsis thaliana”.

How the values were obtained:
Test in all cases: universal protein binding microarray (PBM); transcription factors of Arabidopsis thaliana; high values mean tight binding
[1] = biological target: T1, GST-ANAC019 NAC domain (Arabidopsis thaliana, UniProt Q9C932 14-162); conditions: protein: recombinant; tags: GST; chain copies: 2; dsDNA, one strand shown
T1 sequence: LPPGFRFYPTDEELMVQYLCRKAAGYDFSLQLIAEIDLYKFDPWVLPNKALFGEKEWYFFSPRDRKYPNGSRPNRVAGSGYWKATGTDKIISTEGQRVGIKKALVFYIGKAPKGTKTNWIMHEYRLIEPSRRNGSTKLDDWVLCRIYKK
Procedure, shortened: (§1)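 GST-tagged proteins (NAC-domain, full-length or DNA-binding-domain) were induced in cells, with zinc acetate supplied for zinc-finger proteins, then purified on glutathione–Sepharose 4B. Each was tested in duplicate at 200 to 500 nM final on custom all-10-mer Agilent 4 × 180K arrays rendered double-stranded by primer extension. The binding value is the normalised enrichment score (E-score) across gapped and ungapped 8-mers.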

[2] = biological target: GST-WRKY1(266-371) (Arabidopsis thaliana, UniProt Q9SI37 266-371); conditions: protein: recombinant; tags: GST; dsDNA, one strand shown
Procedure, shortened: as §1

[3] = biological target: T2, GST-ANAC055(1-171) (Arabidopsis thaliana, UniProt Q9LDY8 1-171); conditions: protein: recombinant; tags: GST; chain copies: 2; dsDNA, one strand shown
T2 sequence: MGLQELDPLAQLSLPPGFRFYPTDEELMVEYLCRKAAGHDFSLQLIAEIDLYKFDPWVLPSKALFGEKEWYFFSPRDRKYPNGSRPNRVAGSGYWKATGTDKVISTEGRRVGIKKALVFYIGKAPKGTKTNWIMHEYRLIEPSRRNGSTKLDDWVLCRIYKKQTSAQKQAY
Procedure, shortened: as §1

[4] = biological target: T3, GST-ATAF1 NAC domain (Arabidopsis thaliana, UniProt Q39013 7-158); conditions: protein: recombinant; tags: GST; chain copies: 2; dsDNA, one strand shown
T3 sequence: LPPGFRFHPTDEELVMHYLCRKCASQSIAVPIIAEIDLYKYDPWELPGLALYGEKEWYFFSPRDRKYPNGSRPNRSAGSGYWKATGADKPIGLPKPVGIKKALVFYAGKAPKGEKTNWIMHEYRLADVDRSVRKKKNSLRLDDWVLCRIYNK
Procedure, shortened: as §1

[5] = biological target: T4, GST-ANAC092(1-285) full length (Arabidopsis thaliana, UniProt Q9FKA0 1-285); conditions: protein: recombinant; tags: GST; chain copies: 2; dsDNA, one strand shown
T4 sequence: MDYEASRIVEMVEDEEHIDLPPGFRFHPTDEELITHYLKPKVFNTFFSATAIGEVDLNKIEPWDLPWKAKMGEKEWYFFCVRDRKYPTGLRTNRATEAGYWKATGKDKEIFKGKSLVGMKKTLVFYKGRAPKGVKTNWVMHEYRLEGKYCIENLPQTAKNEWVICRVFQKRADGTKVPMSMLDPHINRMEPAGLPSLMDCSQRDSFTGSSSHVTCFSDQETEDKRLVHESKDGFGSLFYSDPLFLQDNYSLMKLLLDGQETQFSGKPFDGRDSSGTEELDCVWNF
Procedure, shortened: as §1

[6] = biological target: T5, GST-NST2(1-184) (Arabidopsis thaliana, UniProt Q9M274 1-184); conditions: protein: recombinant; tags: GST; chain copies: 2; dsDNA, one strand shown
T5 sequence: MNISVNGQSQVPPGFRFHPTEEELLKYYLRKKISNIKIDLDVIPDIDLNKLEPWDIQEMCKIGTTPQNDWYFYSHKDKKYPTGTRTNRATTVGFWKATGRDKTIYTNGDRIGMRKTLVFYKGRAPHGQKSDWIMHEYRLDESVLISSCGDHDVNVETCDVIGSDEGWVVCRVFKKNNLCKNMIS
Procedure, shortened: as §1

[7] = biological target: GST-NTL6(1-168) (Arabidopsis thaliana, UniProt Q9SCK6 1-168); conditions: protein: recombinant; tags: GST; chain copies: 2; dsDNA, one strand shown
Procedure, shortened: as §1

[8] = biological target: T6, GST-NTL8 NAC domain (Arabidopsis thaliana, UniProt Q9XIN7 14-156); conditions: protein: recombinant; tags: GST; chain copies: 2; dsDNA, one strand shown
T6 sequence: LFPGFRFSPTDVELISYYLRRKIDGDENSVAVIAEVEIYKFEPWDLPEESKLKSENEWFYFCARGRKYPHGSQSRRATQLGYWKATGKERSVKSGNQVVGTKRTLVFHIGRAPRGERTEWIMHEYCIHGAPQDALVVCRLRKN
Procedure, shortened: as §1

[9] = biological target: T7, GST-NAP(1-166) (Arabidopsis thaliana, UniProt O49255 1-166); conditions: protein: recombinant; tags: GST; chain copies: 2; dsDNA, one strand shown
T7 sequence: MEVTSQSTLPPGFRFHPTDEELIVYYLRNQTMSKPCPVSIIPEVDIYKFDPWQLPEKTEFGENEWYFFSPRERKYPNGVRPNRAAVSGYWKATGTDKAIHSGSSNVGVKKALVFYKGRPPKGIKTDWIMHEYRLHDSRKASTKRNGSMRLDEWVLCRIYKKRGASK
Procedure, shortened: as §1

Sequence of GST-WRKY1(266-371) (Q9SI37 266-371): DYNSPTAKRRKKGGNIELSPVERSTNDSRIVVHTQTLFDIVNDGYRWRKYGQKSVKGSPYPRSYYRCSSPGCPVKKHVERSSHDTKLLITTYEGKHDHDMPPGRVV
Sequence of GST-NTL6(1-168) (Q9SCK6 1-168): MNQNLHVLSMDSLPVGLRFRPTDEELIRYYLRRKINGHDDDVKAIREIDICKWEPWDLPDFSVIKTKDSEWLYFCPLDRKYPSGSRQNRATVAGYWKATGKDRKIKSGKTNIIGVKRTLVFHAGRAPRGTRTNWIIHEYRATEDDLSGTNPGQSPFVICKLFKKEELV

**Q.** How did the binding signal [1] turn out when GGTGGTCA was run?
**A.** 0.0992 E-score

**Q.** And the binding signal [2]?
**A.** 0.43 E-score

**Q.** ACTTGACT was tested. Which binding signal [3] did it give?
**A.** 0.0752 E-score

**Q.** And the binding signal [4]?
**A.** 0.186 E-score

**Q.** And the binding signal [5]?
**A.** 0.0808 E-score

**Q.** What about the binding signal [6] of the same sequence?
**A.** 0.0742 E-score

**Q.** What about the binding signal [2] of the same sequence?
**A.** 0.456 E-score

**Q.** Which results are given for AGGTTGAC?
**A.** binding signal [4]: 0.13 E-score; binding signal [2]: 0.474 E-score

**Q.** Which results are given for ATTTGACC?
**A.** binding signal [3]: 0.079 E-score; binding signal [2]: 0.481 E-score

**Q.** GAAGGTCA was tested. Which binding signal [7] did it give?
**A.** 0.116 E-score

**Q.** And the binding signal [8]?
**A.** 0.0878 E-score

**Q.** What about the binding signal [2] of the same sequence?
**A.** 0.426 E-score

**Q.** Which binding signal [1] does the source give for GCGTTGAC here?
**A.** 0.0691 E-score

**Q.** And the binding signal [9]?
**A.** 0.116 E-score

**Q.** And the binding signal [2]?
**A.** 0.488 E-score

**Q.** TGACCCCA was tested. Which binding signal [1] did it give?
**A.** 0.0651 E-score

**Q.** What about the binding signal [2] of the same sequence?
**A.** 0.428 E-score

**Q.** CAGTTGAC was tested. Which binding signal [1] did it give?
**A.** 0.135 E-score

**Q.** What about the binding signal [3] of the same sequence?
**A.** 0.0582 E-score

**Q.** What about the binding signal [4] of the same sequence?
**A.** 0.112 E-score

**Q.** What about the binding signal [9] of the same sequence?
**A.** 0.0525 E-score

**Q.** What about the binding signal [6] of the same sequence?
**A.** 0.0574 E-score

**Q.** And the binding signal [2]?
**A.** 0.477 E-score

**Q.** How did the binding signal [7] turn out when CGAAGTCA was run?
**A.** 0.0962 E-score

**Q.** And the binding signal [8]?
**A.** 0.132 E-score

**Q.** What about the binding signal [2] of the same sequence?
**A.** 0.42 E-score

**Q.** What does the source list for AGGTCAAT?
**A.** binding signal [7]: 0.137 E-score; binding signal [3]: 0.0969 E-score; binding signal [2]: 0.478 E-score

**Q.** What does the source list for GAATTGAC?
**A.** binding signal [3]: 0.0993 E-score; binding signal [4]: 0.092 E-score; binding signal [5]: 0.0675 E-score; binding signal [6]: 0.0714 E-score; binding signal [8]: 0.051 E-score; binding signal [2]: 0.439 E-score

**Q.** How did the binding signal [7] turn out when TGACTGCA was run?
**A.** 0.0778 E-score

**Q.** And the binding signal [3]?
**A.** 0.0624 E-score

**Q.** And the binding signal [4]?
**A.** 0.0918 E-score

**Q.** What about the binding signal [2] of the same sequence?
**A.** 0.413 E-score

**Q.** What does the source list for CAGTCAGA?
**A.** binding signal [1]: 0.0745 E-score; binding signal [2]: 0.404 E-score

**Q.** Which results are given for CACGGTCA?
**A.** binding signal [1]: 0.052 E-score; binding signal [8]: 0.063 E-score; binding signal [2]: 0.44 E-score

**Q.** Which binding signal [1] does the source give for CGTTGACC here?
**A.** 0.0797 E-score

**Q.** What about the binding signal [9] of the same sequence?
**A.** 0.0594 E-score

**Q.** And the binding signal [8]?
**A.** 0.123 E-score

**Q.** And the binding signal [2]?
**A.** 0.496 E-score

**Q.** What does the source list for TCGTCAAA?
**A.** binding signal [3]: 0.0878 E-score; binding signal [4]: 0.0946 E-score; binding signal [6]: 0.0744 E-score; binding signal [2]: 0.432 E-score

**Q.** With GAGTCAAC as the sequence, how does the binding signal [1] read?
**A.** 0.14 E-score

**Q.** What about the binding signal [2] of the same sequence?
**A.** 0.487 E-score

**Q.** For CGTTTGAC, which binding signal [4] is on record?
**A.** 0.0858 E-score

**Q.** And the binding signal [9]?
**A.** 0.0589 E-score

**Q.** And the binding signal [6]?
**A.** 0.0861 E-score

**Q.** And the binding signal [2]?
**A.** 0.476 E-score

**Q.** Which binding signal [1] does the source give for GTGTCAAC here?
**A.** 0.0933 E-score

**Q.** What about the binding signal [9] of the same sequence?
**A.** 0.0561 E-score

**Q.** What about the binding signal [2] of the same sequence?
**A.** 0.404 E-score

**Q.** Which results are given for AAAGTCTT?
**A.** binding signal [7]: 0.0508 E-score; binding signal [3]: 0.109 E-score; binding signal [2]: 0.429 E-score

**Q.** Which results are given for GCAGTCAA?
**A.** binding signal [4]: 0.0666 E-score; binding signal [9]: 0.0815 E-score; binding signal [8]: 0.0556 E-score; binding signal [2]: 0.478 E-score

**Q.** Which binding signal [1] does the source give for AGTCAGAC here?
**A.** 0.0719 E-score

**Q.** What about the binding signal [2] of the same sequence?
**A.** 0.442 E-score

**Q.** GAAAGTCA was tested. Which binding signal [4] did it give?
**A.** 0.0574 E-score

**Q.** What about the binding signal [5] of the same sequence?
**A.** 0.0781 E-score

**Q.** What about the binding signal [2] of the same sequence?
**A.** 0.461 E-score

**Q.** Which binding signal [3] does the source give for CTCGTCAA here?
**A.** 0.0602 E-score

**Q.** What about the binding signal [4] of the same sequence?
**A.** 0.0515 E-score

**Q.** What about the binding signal [9] of the same sequence?
**A.** 0.0553 E-score

**Q.** And the binding signal [2]?
**A.** 0.424 E-score

**Q.** With GAAAAGTC as the sequence, how does the binding signal [1] read?
**A.** 0.139 E-score

**Q.** And the binding signal [4]?
**A.** 0.137 E-score

**Q.** What about the binding signal [9] of the same sequence?
**A.** 0.145 E-score

**Q.** And the binding signal [6]?
**A.** 0.0971 E-score

**Q.** And the binding signal [8]?
**A.** 0.19 E-score

**Q.** What about the binding signal [2] of the same sequence?
**A.** 0.413 E-score

**Q.** Which binding signal [3] does the source give for GTTTGACA here?
**A.** 0.0647 E-score

**Q.** And the binding signal [4]?
**A.** 0.101 E-score

**Q.** And the binding signal [6]?
**A.** 0.0521 E-score

**Q.** What about the binding signal [2] of the same sequence?
**A.** 0.417 E-score

**Q.** GATTTGAC was tested. Which binding signal [4] did it give?
**A.** 0.122 E-score

**Q.** What about the binding signal [2] of the same sequence?
**A.** 0.464 E-score

**Q.** With AGTCAATG as the sequence, how does the binding signal [4] read?
**A.** 0.0527 E-score

**Q.** What about the binding signal [6] of the same sequence?
**A.** 0.0628 E-score

**Q.** What about the binding signal [2] of the same sequence?
**A.** 0.481 E-score

**Q.** With GAAGACCA as the sequence, how does the binding signal [1] read?
**A.** 0.0558 E-score

**Q.** What about the binding signal [2] of the same sequence?
**A.** 0.442 E-score

**Q.** Which results are given for GTTGACGA?
**A.** binding signal [4]: 0.0784 E-score; binding signal [2]: 0.453 E-score

**Q.** Which results are given for CCGTCAAC?
**A.** binding signal [1]: 0.0816 E-score; binding signal [2]: 0.451 E-score

**Q.** How did the binding signal [4] turn out when AGGTCAAC was run?
**A.** 0.051 E-score
